Assay outcomes: PubChem BioAssay, National Center for Advancing Translational Sciences (NCATS)
Only some compounds are listed: those with a hit (about 17% of all), similar ones and a draw of the others.
HepG2 viability – qHTS for Inhibitors of TGF-b: Cytotox Counterscreen; Potency, µM (series often up to 46.1 µM), for the others: at the highest dose activity change, negative = cytotoxicity, most hits filed as cytotoxic; HepG2 CAGA-GFP viability, ATP luminescence, 18 h; 0.76% of 410,000 active; AID 588856, 2011
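CellTiter-Glo luminescence gave cytotoxicity after 18 hours at 37 degrees C. The cells were HepG2 CAGA-GFP in 1% FBS DMEM, stimulated with 500 pg/mL TGF-beta after compound addition. %Activity was normalised to no-cell wells (complete cell-killing) and DMSO (no toxicity), and curves were fitted and classified.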
HT1080NT lethal – qHTS for induction of synthetic lethality in tumor cells producing 2HG: qHTS for the HT-1080-NT fibrosarcoma cell line | HT-1080-NT fibrosarcoma viability, CellTiter-Glo ATP luminescence, 48 h | Potency, µM (titrated, usually from 46.1 µM), without a hit: top-dose activity, negative = less viability, hits mostly cytotoxic | 1.6% of 360,000 active;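 further: NT is the 2HG producing partner of a matched IDH1 knockdown line; 0% = DMSO-treated cells and -100% = media-only wells without cells; nearly all actives have a fitted effect of over 55% in size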
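Compounds were tested in concentration-response format on HT-1080-NT cells for 48 hours at 37 degrees C. Cell viability came from CellTiter-Glo luminescence; curves were classified by r2, response magnitude and activity.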
HT1080 IDH1KD tx – qHTS for induction of synthetic lethality in tumor cells producing 2HG: qHTS for the HT-1080-IDH1KD cell line. HT-1080 IDH1 knockdown viability, ATP luminescence, 48 h. Potency, µM (doses to about 46.1 µM), for inactives: top-dose activity, negative = toxicity, usual class: cytotoxic. 2% of 360,000 active. AID 686971, 2013;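 further: 0% = DMSO wells and -100% = cell-free medium wells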
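In this qHTS, HT-1080 cells depleted of IDH1 are exposed for 48 h at 37 °C to compound titrations. Toxicity is scored from CellTiter-Glo luminescence, with DMSO as full viability and medium alone as none.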
TGFb inhibitor – qHTS for Inhibitors of TGF-b | HepG2 CAGA-GFP TGF-b/SMAD3 reporter, GFP fluorescence, 18 h; TGF-beta stimulated, 500 pg/mL final | Potency, µM (doses to about 46.1 µM), for the others: at the highest dose activity, negative = inhibition, most hits filed as inhibitors | 1.2% of 410,000 active; further: on the % scale 0 is the no-effect control and ±100 the full control effect; nearly all actives have a fitted effect of over 65% in size
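First, reporter cells (HEPG2 CAGA-GFP) rested 2 h at 37 degrees C. Next, compounds were pinned in and TGF-beta added to 500 pg/mL final. After 18 h, GFP was imaged per cell and summed per well.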
TDP1 cell CPT – qHTS for Inhibitors of human tyrosyl-DNA phosphodiesterase 1 (TDP1): qHTS in cells in presence of CPT. Potency, µM (top dose mostly 46.2 µM), for the others: at the top dose activity change, negative = growth inhibition, actives largely listed as inhibitors. chicken DT40 Tdp1-/-;hTDP1 cells + 20 nM CPT, ATP luminescence, 48 h. 12% of 420,000 active. AID 686979, 2013; further: on the % scale 0 is the no-effect control and ±100 the full control effect; nearly all actives have a fitted effect of over 55% in size
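Chicken DT40 Tdp1-/- cells complemented with human TDP1, 400 cells/well, exposed to compounds plus 20 nM camptothecin for at least 48 h at 37 C; viability read as ATP content by CellTiter-Glo luminescence.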
DT40 TDP1 no CPT – qHTS for Inhibitors of human tyrosyl-DNA phosphodiesterase 1 (TDP1): qHTS in cells in absence of CPT. Potency, µM (doses to about 46.2 µM), for inactives: at the top dose activity change, negative = growth inhibition, usual class: inhibitors. AID 686978, 2013. DT40 Tdp1-/- hTDP1 cells, no CPT, ATP luminescence, 48 h. 15% of 420,000 active; further: on the % scale 0 is the no-effect control and ±100 the full control effect; nearly all actives have a fitted effect of over 55% in size
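Compound effects on proliferation are scored in DT40 Tdp1-/-;hTDP1 cells in the absence of CPT. ATP levels (CellTiter-Glo luminescence) are recorded after a ≥48 hr, 37 °C incubation.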
* hit, by the source's call; ? = inconclusive; . = not tested or not shown; [ ] = another dose, or the depositor's remark. The call rests on the fitted dose curve; in most records, active means well fitted curve in the direction sought with a large enough effect; inconclusive means small, poorly fitted or top-dose-only effect, or another doubt; inactive means no such curve, though single readings can be large; an effect the other way counts as inactive or inconclusive. Potency means the concentration at half of the fitted maximal effect.

SMILES	HepG2 viability	HT1080NT lethal	HT1080 IDH1KD tx	TGFb inhibitor	TDP1 cell CPT	DT40 TDP1 no CPT
CCCC1Cc2nc(Cl)c(C#N)cc2CO1 (stereo unspecified)	18%	-2%	13%	7%	2%	-3%
Cc1cc(C)c(NC(=O)CSc2nc(=O)n(Cc3cccnc3)c3c2CCC3)c(C)c1	-31%	.	.	-24%	-3%	1%
COc1ccc(CNc2ccc3c(c2)ncn3C)cc1OC	-3%	16µM*	16µM*	0%	?	?
CC(=O)NC(c1cccs1)c1cc(F)c2cccnc2c1O (stereo unspecified)	-49%	.	.	?	.	.
COc1cccc(C(=O)N(Cc2cccnc2)c2nc3c(OC)ccc(C)c3s2)c1OC	-25%	.	.	?	?	23µM*
Nc1ccc(Oc2ccc3c(c2)C(=O)N(CC2CCCO2)C3=O)cc1 (stereo unspecified)	-17%	-2%	6%	-6%	-9%	-11%
COc1cc(/C=C/C(=O)Nc2ccc(S(=O)(=O)Nc3ncccn3)cc2)ccc1OCC#N	3%	3%	0%	11%	1%	?
Cc1cccc(C)c1Nc1nnc(SCC(=O)Nc2cc(S(=O)(=O)N3CCCCC3)ccc2Cl)s1	-13%	8%	7%	-17%	?	21µM*
CC(c1nccs1)N(C)C(=O)CCc1nnc(Cc2c[nH]c3ccccc23)o1 (stereo unspecified)	13%	-4%	-18%	25%	4%	-2%
COc1cccc(NC(=O)CSc2nc(C3CC3)nc3ccccc23)c1	-8%	-25%	-22%	-1%	1%	-9%
COc1cc(OC)c(C(=O)Nc2cccc(C(C)=O)c2)cc1OC	-14%	27%	22%	-10%	?	?
CC(C)COC(=O)c1cccc2c1-c1ccccc1/C2=N\O	-100%	?	?	14µM*	-15%	-19%
Cc1ccc(NC(=O)c2ccc(CNS(=O)(=O)c3ccc4c(c3)C(C)(C)C(=O)N4C)cc2)cc1F	-14%	.	.	-7%	16µM*	15µM*
CCN1CCN(c2cc(N3CCc4ccccc4C3)c(F)cc2[N+](=O)[O-])CC1	-57%	-9%	-11%	?	16µM*	10µM*
CCOc1ccccc1C(=O)OCC(=O)Nc1nnc(-c2ccccc2)o1	-19%	-3%	-14%	-5%	?	16µM*
COc1ccccc1NC(=O)CNC(=O)CC12CC3CC(CC(C3)C1)C2	-8%	?	?	-12%	1.6µM*	-70%
O=C(Cc1cccs1)Nc1nc2ccccc2s1	-19%	-5%	-15%	-25%	?	15µM*
c1ccc(CNc2nc3ccccc3c3nc(-c4ccccc4)nn23)cc1	1%	.	.	?	?	2.6µM*
Cc1cc(C)c(Nc2nn3c(=O)c4cc5c(cc4nc3s2)OCO5)c(C)c1	0%	.	.	0%	-6%	-6%
COc1ccc(N2CC(C(=O)N3CCN(c4ccccc4)CC3)CC2=O)cc1 (stereo unspecified)	0%	6%	2%	1%	-28%	?
O=C(O)c1cccc2c1C(=O)c1ccccc1C2=O	-2%	?	14%	-1%	4%	-2%
Cc1ccc(NC(=O)COC(=O)CNC(=O)c2ccc3ccccc3c2)c([N+](=O)[O-])c1	1%	-2%	4%	1%	-3%	-3%
CCN(CCNCC(O)COCc1ccc(Cl)cc1)c1cccc(C)c1 (stereo unspecified)	-92%	16µM*	?	?	?	?
Cc1ccccc1CN1CC2=C(CCN(Cc3ccccc3)C2=O)N2CCN=C12	-19%	?	?	12%	0.58µM*	1.3µM*
O=C1NC(=O)C(Cc2ccccc2)(c2cccnc2)N1 (stereo unspecified)	-4%	14%	?	-9%	-19%	21%
SMILES	HepG2 viability	HT1080NT lethal	HT1080 IDH1KD tx	TGFb inhibitor	TDP1 cell CPT	DT40 TDP1 no CPT
O=c1nc2ccccc2c2n1CC(CN1CCN(c3ccccc3F)CC1)N2 (stereo unspecified)	-13%	1%	1%	1%	?	13µM*
COc1ccc(S(=O)(=O)N2CCOCC2)cc1NC(=O)COC(=O)c1oc2ccccc2c1C	-5%	-16%	-1%	-1%	-10%	?
O=C(CCCN1C(=O)C(c2ccccc2)Oc2cccnc21)Nc1ccc(Br)cc1F (stereo unspecified)	-20%	.	.	8%	18µM*	21µM*
Cc1nc(NC(=O)c2ccccc2)sc1-c1csc(NCc2ccco2)n1	-36%	?	?	?	23µM*	23µM*
CCN1C(=NCCc2ccccn2)N[C@@H](c2cccc(F)c2)C(C(=O)OC)=C1C	13%	-2%	4%	14%	-22%	?
CC(=O)Nc1cc2cc(NS(=O)(=O)c3ccc(Cl)cc3)ccc2oc1=O	0.2µM*	0%	-8%	4%	-6%	-15%
C=CCn1c(SCc2nc3ccccc3c(=O)[nH]2)nc2ccccc2c1=O	-46%	?	?	0%	?	?
Cc1ccc2c(c1)N(C(=O)CCC(=O)Nc1ccc(F)cc1F)CC(C)O2 (stereo unspecified)	-4%	.	.	-18%	5.2µM*	7.3µM*
O=C(c1ccccc1SCc1ccccc1)N1CCOCC1	14%	-1%	-2%	0%	?	?
CCCCNc1nc(N)nc(-c2cc(Cl)ccc2O)n1	-55%	-11%	0%	?	18µM*	16µM*
COc1cc2c(cc1OC(C)=O)CCCCC2=O	-16%	1%	1%	-1%	-9%	-28%
Cc1ccc2oc(-c3cc(NC(=O)c4ncn[nH]4)ccc3O)nc2c1	-17%	1%	11%	-2%	?	?
C[N+]1(C)CCCC(OC(=O)C(O)(c2ccccc2)c2ccccc2)C1 (stereo unspecified)	4%	-20%	6%	-9%	1%	-2%
Cc1ccc(C2CC(c3cccc(C)c3)n3ncnc3N2)cc1 (stereo unspecified)	-7%	-9%	-3%	-4%	15µM*	?
O=C(c1noc2c1CCCCC2)N1CCN(c2cccc(Cl)c2)CC1	1%	.	.	0%	?	?
CN(C)CCCN(Cc1ccccc1)C(=S)Nc1ccc(SC(F)F)cc1	-37%	-20%	-16%	?	18µM*	23µM*
